# ADAM17 inh: ADAM17 inhibitors, primary screen, biochemical, QFRET; inhibition, % at 6.95 µM; AID 720648, 2013; Disintegrin and metalloproteinase domain-containing protein 17 (Homo sapiens), P78536; recombinant ADAM17, EDANS/DABCYL FRET peptide cleavage; 370,000 compounds, 0.83% hits;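 active means inhibition above the mean of compounds lying between control limits plus 3 SD, set per campaign, cut at about 8.5% in these data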
# Pemphigus Ab inh: inhibitors of pemphigus antibody binding to DSG3, primary screen, biochemical, bead-based, flow cytometry, scFv-GFP | Desmoglein-3 (Homo sapiens), P32926 | DSG3-coupled beads, scFv-anti-DSG3-GFP binding; active compounds read low | binding (percent of control), % at 10 µM | 310,000 compounds, 0.48% hits | AID 588358, 2011;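 active means binding more than 3 SD below its plate's average and above zero; inconclusive means below that plate limit but binding exactly zero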;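 further: hits lower antibody fragment binding to DSG3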
# ADAM10 inh: human ADAM10 inhibitors, primary screen, biochemical, QFRET, HTS | Disintegrin and metalloproteinase domain-containing protein 10 (Homo sapiens), O14672 | recombinant ADAM10, EDANS/DABCYL FRET peptide cleavage, 3 h | inhibition, % at 7 µM | 370,000 compounds, 0.62% hits | AID 720582, 2013;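 active means inhibition above a per-campaign cutoff equal to the mean of compounds falling between control-based bounds plus 3 SD, cut at about 20% in these data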
# Target sequence (O14672 214-748 limits assumed): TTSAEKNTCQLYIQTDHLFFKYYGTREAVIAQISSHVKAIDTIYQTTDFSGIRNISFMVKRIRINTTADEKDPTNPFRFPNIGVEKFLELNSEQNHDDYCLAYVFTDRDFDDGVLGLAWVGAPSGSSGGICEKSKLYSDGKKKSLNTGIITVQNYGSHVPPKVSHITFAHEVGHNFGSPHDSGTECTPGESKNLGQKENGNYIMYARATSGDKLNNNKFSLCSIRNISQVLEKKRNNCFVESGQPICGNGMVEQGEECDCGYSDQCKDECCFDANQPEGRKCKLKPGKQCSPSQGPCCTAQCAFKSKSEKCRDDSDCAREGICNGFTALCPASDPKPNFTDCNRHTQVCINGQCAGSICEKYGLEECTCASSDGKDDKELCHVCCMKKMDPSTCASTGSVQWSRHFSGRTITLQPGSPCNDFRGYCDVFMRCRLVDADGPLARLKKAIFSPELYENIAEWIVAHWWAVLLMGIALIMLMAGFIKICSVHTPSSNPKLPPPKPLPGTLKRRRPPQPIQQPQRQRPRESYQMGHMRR
# MPTP block: mitochondrial permeability transition pore inhibitors, primary screen, biochemical, isolated mouse mitochondria, absorbance | 360,000 compounds, 1.4% hits | AID 602449, 2012 | inhibition, % at 10 µM | Ca2+ swelling absorbance, 30 min;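 active means inhibition of 50% or more, scaled per plate between neutral and stimulator controls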
# proKLK7 act: proKLK7 zymogen activators, primary screen, biochemical, fluorescence intensity. Kallikrein-7 (Homo sapiens), P49862. purified proKLK7, EDANS-DABCYL substrate fluorescence; 100% is mature enzyme control, 0% vehicle. activation, % at 7 µM. 370,000 compounds, 0.9% hits;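 active means activation above the mean of all tested compounds plus 3 SD, computed per campaign excluding outliers beyond control limits, cut at about 13% in these data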
# rCAG RNA binder: binders of r(CAG) RNA repeats, primary screen, biochemical, fluorescence; 370,000 compounds, 1.3% hits; r(CAG) RNA repeat, TO-PRO-1 dye displacement fluorescence; inhibition, % at 3 µM;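 active means inhibition above the plate cutoff, the mean of all test compounds on that plate plus 3 SD, cut at about 35% in these data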;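 further: higher means more dye released from RNA so lower well fluorescence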
# ADAM10 ctr: ADAM10 inhibitors, counter-screen for ADAM17 exosite inhibitor project, biochemical, FRET, human ADAM10. recombinant ADAM10, EDANS/DABCYL FRET peptide cleavage, 3 h. 2,900 compounds, 47% hits. shares compounds with ADAM17 inh. inhibition, % at 6.95 µM;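 active means mean inhibition over the triplicate runs exceeds the activity threshold set in the earlier primary screen, cut at about 20% in these data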
# ADAM17 confirm: ADAM17 inhibitors, hit retest, confirmation, biochemical, QFRET peptide cleavage. shares compounds with ADAM17 inh. recombinant ADAM17, EDANS/DABCYL QFRET peptide cleavage. inhibition, % at 6.95 µM. 2,900 compounds, 65% hits;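 active means mean inhibition across replicates above the hit cutoff set in the primary screen, cut at about 8.5% in these data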
# A number is an active result; . = inactive; ? = inconclusive; / = not tested or not shown. Rows were chosen to be rich in hits. Some 4.7% of all compounds tested hit in one or more screens of this group.
SMILES,ADAM17 inh,Pemphigus Ab inh,ADAM10 inh,MPTP block,proKLK7 act,rCAG RNA binder,ADAM10 ctr,ADAM17 confirm
Cc1cc(C)c2sc(N(CCN(C)C)C(=O)c3ccc4ccccc4c3)nc2c1,10.1,?,.,.,.,.,.,.
COCCOc1ccc(C(F)(F)F)cc1NC(=O)CN1C(=O)NC(C)(c2ccc3c(c2)OCO3)C1=O (stereo not given),12,.,.,.,.,.,.,12
NC(=O)CC[C@@H]1NC(=O)[C@H](CO)NC(=O)c2cc([N+](=O)[O-])cc(I)c2OCC[C@@H](C(N)=O)NC1=O,10,/,.,.,.,.,.,.
CCOc1ccc(NC(=O)c2ccc(-n3cccn3)nc2)cc1,.,.,.,.,.,.,/,/
COc1ccc(OC)c(NC(=O)CSc2nc(O)cc(=O)n2CC(C)C)c1,9.3,.,.,.,.,.,.,.
Cc1ccccc1C(=O)NC1CCCCN(Cc2ccc(Cl)cc2)C1=O (stereo not given),.,/,.,/,.,.,/,/
NC(c1csc(NC(=O)c2cccc(OC(F)(F)F)c2)n1)c1ccccc1Cl (stereo not given),.,/,.,.,.,.,/,/
O=C(O)c1ccc(Nc2ccc([N+](=O)[O-])c3nonc23)cc1,.,.,.,.,.,.,/,/
COC(=O)[C@]12C[C@H](CC(=O)NCc3ccccc3)C(=O)N(Cc3ccco3)C1=C[C@H](C1CCCC1)O[C@@H]2C,.,/,.,/,.,.,/,/
COc1ccc(NC(=O)C2=CC(c3ccc(OC)cc3)=NS(=O)(=O)N2C)cc1,10.2,.,.,.,.,.,.,.
CS(=O)(=O)N(Cc1ccco1)CC(O)Cn1c2ccccc2c2ccccc21 (stereo not given),9.9,/,.,.,.,.,.,.
Cc1ccccc1OCc1nnc(SCC(=O)Nc2ccc3nc(SCC(=O)Nc4ccccc4)sc3c2)n1C,10.7,.,.,.,.,.,.,.
CC(=O)NNC(=O)CC(=O)Nc1nc(C23CC4CC(CC(C4)C2)C3)cs1,8.9,.,.,.,.,.,.,.
Cc1ccnc2nc(C(=O)OCC(=O)NCc3cccc(Cl)c3)nn12,.,.,.,.,.,.,/,/
COc1cc(NC(=O)C2CCCN(S(=O)(=O)c3ccc(Cl)s3)C2)cc(OC)c1 (stereo not given),10,/,.,/,.,.,35,19
O=C(Nc1ccccc1)c1ccc(-c2ccccc2C(F)(F)F)o1,9.2,.,.,.,.,.,.,.
O=C(CSc1ccccc1)N1CCC(Oc2cccnc2)CC1,.,/,.,/,.,.,/,/
Cc1ccc(C(=O)OCC(=O)NC(C)c2ccccc2)cc1C (stereo not given),.,.,.,.,.,.,/,/
CCC/C=C/c1ccc(CN2C(C(C)C)C(=O)N(Cc3cn(CCC4OCCO4)nn3)CCS2(=O)=O)cc1 (stereo not given),11,/,.,.,.,.,30,17
CC12CCC(C(=O)NC(c3ccccc3)c3ccccc3)(OC1=O)C2(C)C (stereo not given),9.1,.,.,.,.,.,.,.
O=C(OCC#CCSc1nnc(-c2cccc3ccccc23)o1)c1cc(F)c(F)c(F)c1,.,/,.,/,/,/,/,/
Cc1cc(Oc2cccnc2)ccc1NC(=O)Cc1c[nH]c2ccccc12,.,/,.,/,.,.,/,/
COCCNC(=O)c1c(N)[nH]c(C(=O)c2ccc(Br)cc2)c1-c1ccc(Br)cc1,.,/,.,/,.,.,/,/
CCC(c1ccc(OC)cc1)c1cn(C)c2ccccc12 (stereo not given),.,/,.,/,.,.,/,/
C[C@]12CCC(=O)C=C1CC[C@@H]1[C@@H]2[C@@H](O)C[C@@]2(C)[C@H]1CC[C@]2(O)C(=O)COC(=O)CCC(=O)O,8.8,.,.,.,.,.,.,.
SMILES,ADAM17 inh,Pemphigus Ab inh,ADAM10 inh,MPTP block,proKLK7 act,rCAG RNA binder,ADAM10 ctr,ADAM17 confirm
CC(C)(c1ccccc1)c1ccc(OCCn2cnc3ccccc3c2=O)cc1,9.6,.,.,.,.,.,27,15
CCOC(=O)C1=C(O)/C(=C\c2ccc(OC)c(OC)c2)N=C1C,.,.,.,.,.,.,/,/
C(=N\n1cnnc1)/c1ccc(OCc2ccccc2)cc1,.,.,.,.,.,.,/,/
CCCCN1CCS(=O)(=O)N(Cc2ccc(Cl)cc2)C(C(=O)OC)C1 (stereo not given),.,/,.,/,.,.,/,/
COC(=O)C1=C(C)N=C2SCCC(=O)N2C1c1ccc(OC(=O)c2ccco2)cc1 (stereo not given),17,.,.,.,.,.,.,.
CCCOC(=O)c1ccc(Oc2c(-c3ccc(OCC)cc3O)n[nH]c2C)cc1,9.8,.,.,.,.,.,24,15
CC(=O)N(C)c1ccc(NC(=O)C(Sc2ccccc2)c2ccccc2)cc1 (stereo not given),.,.,.,.,.,.,/,/
CCN(CC)C(=O)N1CCC(NC(=O)Cc2ccccc2)CC1,9.4,/,.,.,.,.,.,.
Nc1nonc1-n1nnc(C(=O)N/N=C/c2cc(Cl)ccc2O)c1CN1CCCCCC1,.,/,.,.,.,.,/,/
CC(C)(C)c1csc(NNC(=O)c2ccc(Br)cc2)n1,8.7,.,.,.,.,.,.,.
CCCCOP(=O)(OCCCC)C(O)c1ccc(Br)cc1 (stereo not given),10.6,.,.,.,.,.,.,.
O=C(c1cc2c(s1)-c1ccccc1OC2)N1CCc2ccccc2C1,.,.,.,.,.,.,/,/
CN(C)S(=O)(=O)c1ccc(Cl)c(NC(=O)COC(=O)CCC2CCCCC2)c1,12,.,.,.,.,.,32,17
O=C(CN1CCN(C(=O)C2CC2)CC1)Nc1cc(C(F)(F)F)cc(C(F)(F)F)c1,.,.,.,.,.,.,/,/

# Screening data: PubChem BioAssay, several laboratories
